Measured values taken from PubChem BioAssay (NCATS).
Values joined by “and” are separate entries in the source; they are usually repeats but may differ in a detail not shown here. Equal entries are not always repeated. Inconclusive results are not listed. Active and inactive are the calls of the source. Unless noted, the call rests on the fitted dose curve; in most records, active means well fitted curve in either direction with a large enough effect (not every such curve was filed as active); inconclusive means small, poorly fitted or top-dose-only effect, or another doubt; inactive means flat fitted curve, though single readings scatter.

What was measured:
[1] = AP1 Signaling Pathway (AID 357); settings: ME-180 AP-1-bla reporter, EGF-induced, beta-lactamase ratio, 5 h; further: on the % scale 0 is the no-effect control and ±100 the full control effect
Outline: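 ME-180 cells with beta-lactamase reporter under AP-1 response element, stimulated with EC50 EGF; compounds tested in titration series, 5 h at 37 °C. CCF4 substrate added 2.5 h at room temperature; 460/530 nm emission ratio gave %activity and AC50.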

[2] = Cell Viability - BJ (AID 421; calls by dose curve;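 further: potency means the concentration at half of the fitted maximal effect; cells exposed to compound for 40 hours at 37 °C before readout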); settings: BJ fibroblast viability, qHTS
Source text: NIH Chemical Genomics Center [NCGC]
NIH Molecular Libraries Screening Centers Network [MLSCN]
National Institutes of Environmental Health Sciences [NIEHS]
National Toxicology Program [NTP]
We have developed a 1536-well cell-based assay for quantitative high throughput screening (qHTS) against a number of cell lines to determine in vitro cytotoxicity of small molecules. This particular assay uses the BJ cell line from ATCC which is derived from normal human foreskin fibroblasts.
NCGC Assay Protocol Summary:
The CellTiter-Glo luminescent cell viability assay (Promega) is a homogeneous method to measure the number of viable cells in culture. The end point readout of this assay is based on quantitation of intracellular ATP, an indicator of metabolic activity, using the luciferase reaction. Luciferase catalyzes the oxidation of beetle Luciferin to oxyluciferin and light in the presence of ATP. The luminescent signal is proportional to amount of ATP present.
Using the CellTiter-Glo luminescent cell viability assay, the amount of cellular ATP was measured in the BJ cell line with complete culture medium following compound treatment for 40 hours. The assay was performed in opaque white Kalypsys 1536-well plates. In the screen, tamoxifen and doxorubicin were used as positive controls. Library compounds were measured for their ability to cause acute toxicity in the cell line, as reflected by a decrease in intracellular ATP levels, in a concentration-dependent manner. Data were normalized to the controls for basal activity (DMSO only) and 100% inhibition (100 uM tamoxifen). AC50 values were determined from concentration-response data modeled with the standard Hill equation.
qHTS protocol fo CellTiter Glo BJ cellular assay
[Step] [Parameter] [Value] [Description]
1. Reagent; 5 uL; 1500 BJ cells/well
2. Time; 5 hr; 37 °C incubation
4. Controls; 23 nL; Tamoxifen 0.34 uM to 100 uM & Doxorubicin 0.02 nM to 100 uM
5. Time; 40 hr; 37 °C incubation
6. Reagent; 5 uL; CellTiter Glo reagent
7. Time; 20 min; Room Temperature
8. Detection; Luminescence; Viewlux plate reader
Keywords: cell viability, cytotoxicity, BJ cell line, luminescence, NTPHTS, NTPHTS_NCGC, NIEHS, EPA, DSSTox, MLSMR, MLSCN, NIH Roadmap, qHTS, NCGC

[3] = Cell Viability - Jurkat (AID 426;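 active means dose-dependent loss of cell ATP signal giving a full or clear fitted curve, ranked by lower potency value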; further: potency means the concentration at half of the fitted maximal effect); settings: qHTS
Outline: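 Luminescent ATP read-out (CellTiter-Glo, 20 min at room temperature) after 40 hr compound exposure at 37 °C of Jurkat E6-1 cells, 5000/well. Decreased ATP taken as cytotoxicity; AC50 from standard Hill equation.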

[4] = Cell Viability - Hek293 (AID 427;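 active means compounds whose dose-response curve shows a full or clear partial loss of cell viability, called from curve shape rather than a numeric limit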;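 further: potency means the concentration at half of the fitted maximal effect; cells exposed to compound for 40 hours at 37 °C before reading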); settings: qHTS
Outline: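 HEK293 cells in complete medium were exposed to compound for 40 hr at 37 °C, then cellular ATP was read by CellTiter-Glo luminescence. Data were normalized to DMSO (basal) and 100 uM tamoxifen (100% inhibition), and AC50 came from Hill fits.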

[5] = Cell Viability - HepG2 (AID 433; calls by dose curve;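 further: potency means the concentration at half of the fitted maximal effect; potency for ATP loss meaning cytotoxicity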); settings: qHTS
Outline: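 Read-out is luciferase-based quantitation of cellular ATP as a measure of viable HepG2 cells after 40 h treatment at 37 °C. Signal decrease is scaled between DMSO-only and 100 uM tamoxifen controls, with AC50 fitted by the Hill equation.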

[6] = Cell Viability - MRC5 (AID 434; calls by dose curve;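 further: potency means the concentration at half of the fitted maximal effect; potency reflects cytotoxicity seen as loss of intracellular ATP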); settings: MRC5 lung fibroblast viability, qHTS
Outline: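 Decrease in intracellular ATP, quantified by luciferase light output, reflects compound toxicity toward MRC5 cells exposed for 40 hr in complete culture medium. Concentration-response curves, scaled between DMSO and 100 uM tamoxifen, gave AC50 values.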

[7] = Cell Viability - SK-N-SH (AID 435; calls by dose curve;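 further: potency means the concentration at half of the fitted maximal effect; compound exposure lasted 40 h at 37 °C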); settings: SK-N-SH neuroblastoma cell viability qHTS
Outline: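 Luminescent ATP signal served as the viability read-out after 40 hours of compound treatment of human neuroblastoma SK-N-SH cells. Concentration-response data, scaled between DMSO and 100 uM tamoxifen, gave AC50 values by standard Hill modeling.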

[8] = NFAT Signaling Pathway (AID 444); settings: Jurkat NFAT-bla M1, carbachol, beta-lactamase ratio, 5 h;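 further: carbachol stimulus at about its EC50 of 1 µM final; on the % scale 0 is the no-effect control and ±100 the full control effect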
Outline: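 Jurkat cells carrying an NFAT-driven β-lactamase reporter and co-transfected muscarinic M1 receptor were treated with compound plus carbachol (1 uM final, an EC50 level) for 5 h at 37 °C. CCF4 loading followed for 1 h at RT; 460/530 nm ratio gave %activity.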

[9] = Stat Signaling Pathway (AID 446); settings: ME-180 (cervical carcinoma) SIE beta-lactamase reporter, IL-6 stimulated, 5 h; series mostly up to 17.2 µM;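 further: ME-180 cervical cancer cells given 40 pM IL-6 alongside compound; SIE-controlled beta-lactamase reporter measured as 460/530 nm FRET emission ratio; on the % scale 0 is the no-effect control and ±100 the full control effect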
Outline: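 Normalization used AC90 stimulation (300 pM IL-6) and AC90 inhibition (125 nM pan-JAK inhibitor at 40 pM IL-6). The underlying signal is SIE-driven beta-lactamase in ME-180 cells after 5 h IL-6 exposure with compound.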

NC(N)=NC(=O)c1nc(Cl)c(N)nc1N
inactive: activity change, negative = inhibition ([1]; at 17.2 µM (top of the series)) 2.66% and -5.39% | activity change, negative = inhibition ([1]; at 38 µM (top of the series)) -2.62% | Potency [2] > 92 µM | Potency [3] > 92 µM | Potency [4] > 92 µM | Potency [5] > 92 µM | Potency [6] > 92 µM | Potency [7] > 92 µM | activity change, negative = inhibition ([8]; at 17.2 µM (top of the series)) 8.59% and -17.4% | activity change, negative = inhibition ([8]; at 38 µM (top of the series)) -2.5% | outcome [9]

N[C@@H]1CONC1=O
inactive: activity change, negative = inhibition ([1]; at 17.2 µM (top of the series)) 4.13% and -17.2% | activity change, negative = inhibition ([1]; at 38 µM (top of the series)) 6.67% and -0.268% and -2.74% | activity change, negative = inhibition ([8]; at 17.2 µM (top of the series)) -1.83% | activity change, negative = inhibition ([8]; at 38 µM (top of the series)) -6.1% and -4.54% and -4.29% | outcome [9]

CNC[C@H](O)c1cccc(O)c1
inactive: activity change, negative = inhibition ([1]; at 17.2 µM (top of the series)) -10.2% | activity change, negative = inhibition ([1]; at 38 µM (top of the series)) -17.9% | activity change, negative = inhibition ([8]; at 17.2 µM (top of the series)) -25.3% | activity change, negative = inhibition ([8]; at 38 µM (top of the series)) -0.528% | outcome [9]

CC(C[N+](C)(C)C)OC(N)=O (centres undefined)
inactive: activity change, negative = inhibition ([1]; at 17.2 µM (top of the series)) 1.75% | outcome [9]

CCCC(CCC)C(=O)O
inactive: activity change, negative = inhibition ([1]; at 38 µM (top of the series)) 10.8% | Potency [2] > 92 µM | Potency [3] > 92 µM | Potency [4] > 92 µM | Potency [5] > 92 µM | Potency [6] > 92 µM | Potency [7] > 92 µM | activity change, negative = inhibition ([8]; at 38 µM (top of the series)) 4.56% | outcome [9]

Nc1nc2c(ncn2COCCO)c(=O)[nH]1
inactive: activity change, negative = inhibition ([1]; at 17.2 µM (top of the series)) 10.5% and -13.7% | activity change, negative = inhibition ([1]; at 38 µM (top of the series)) 1.53% | activity change, negative = inhibition ([8]; at 17.2 µM (top of the series)) -0.796% and 22.4% | activity change, negative = inhibition ([8]; at 38 µM (top of the series)) 9.44% | outcome [9]

C1COC(NC(C2CC2)C2CC2)=N1
inactive: activity change, negative = inhibition ([1]; at 17.2 µM (top of the series)) -19.2% and -1.91% | activity change, negative = inhibition ([1]; at 38 µM (top of the series)) -23.4% | activity change, negative = inhibition ([8]; at 17.2 µM (top of the series)) -20.2% and 11.2% | activity change, negative = inhibition ([8]; at 38 µM (top of the series)) -2.75% | outcome [9]

Cc1[nH]c(=O)c(C#N)cc1-c1ccncc1
inactive: activity change, negative = inhibition ([1]; at 17.2 µM (top of the series)) 8.13% | activity change, negative = inhibition ([1]; at 38 µM (top of the series)) -0.284% | activity change, negative = inhibition ([8]; at 17.2 µM (top of the series)) -20.1% | activity change, negative = inhibition ([8]; at 38 µM (top of the series)) -0.614% | outcome [9]

COc1ccc2nc(S(=O)Cc3ncc(C)c(OC)c3C)[nH]c2c1 (centres undefined)
inactive: activity change, negative = inhibition ([1]; at 17.2 µM (top of the series)) 4.02% and -1.7% | activity change, negative = inhibition ([8]; at 17.2 µM (top of the series)) -26.1% and -10.4% | outcome [9]

CCOC(=O)C1=C[C@]2(CC)CCCN3CCc4c(n1c1ccccc41)[C@@H]32
inactive: outcome [9]

Clc1cccc(Cl)c1NC1=NCCN1
inactive: activity change, negative = inhibition ([1]; at 17.2 µM (top of the series)) -0.203% | activity change, negative = inhibition ([1]; at 38 µM (top of the series)) 4.79% | activity change, negative = inhibition ([8]; at 17.2 µM (top of the series)) -11.5% | activity change, negative = inhibition ([8]; at 38 µM (top of the series)) -5.97% | outcome [9]

Cc1cc2c(C(C)C)c(O)c(O)c(C=O)c2c(O)c1-c1c(C)cc2c(C(C)C)c(O)c(O)c(C=O)c2c1O
active: activity change, negative = inhibition ([8]; at 17.2 µM (top of the series)) -68.3%

O=NN(CCCl)C(=O)NCCCl
inactive: activity change, negative = inhibition ([1]; at 38 µM (top of the series)) 3.21% | activity change, negative = inhibition ([8]; at 38 µM (top of the series)) -7.61%

Cc1cn[nH]c1
inactive: activity change, negative = inhibition ([1]; at 38 µM (top of the series)) 13.5% | activity change, negative = inhibition ([8]; at 38 µM (top of the series)) -5.73% | outcome [9]

O=C1CCc2cc(OCCCCc3nnnn3C3CCCCC3)ccc2N1
inactive: activity change, negative = inhibition ([1]; at 17.2 µM (top of the series)) -11% | activity change, negative = inhibition ([1]; at 38 µM (top of the series)) -14.1% | activity change, negative = inhibition ([8]; at 17.2 µM (top of the series)) -6.28% | activity change, negative = inhibition ([8]; at 38 µM (top of the series)) -9.05% | outcome [9]

Nc1ccc(S(=O)(=O)Nc2ccnn2-c2ccccc2)cc1
inactive: activity change, negative = inhibition ([1]; at 17.2 µM (top of the series)) 1.79% | activity change, negative = inhibition ([1]; at 38 µM (top of the series)) 4.55% | activity change, negative = inhibition ([8]; at 17.2 µM (top of the series)) -4.12% | activity change, negative = inhibition ([8]; at 38 µM (top of the series)) 1.19% | outcome [9]

CCCCNc1cc(C(=O)O)cc(S(N)(=O)=O)c1Oc1ccccc1
inactive: activity change, negative = inhibition ([1]; at 17.2 µM (top of the series)) 2.74% and -1.68% | activity change, negative = inhibition ([1]; at 38 µM (top of the series)) -1.83% | activity change, negative = inhibition ([8]; at 17.2 µM (top of the series)) 1.71% and -0.748% | activity change, negative = inhibition ([8]; at 38 µM (top of the series)) 7.04% | outcome [9]

N#Cc1ccc(C(c2ccc(C#N)cc2)n2cncn2)cc1
inactive: activity change, negative = inhibition ([1]; at 17.2 µM (top of the series)) -15.5% | activity change, negative = inhibition ([8]; at 17.2 µM (top of the series)) -8.25% | outcome [9]

CCOC(=O)C1=C[C@@]2(CC)CCCN3CCc4c(n1c1ccccc41)[C@H]32
active: activity change, negative = inhibition ([1]; at 38 µM (top of the series)) 94.5% [activator]
inactive: activity change, negative = inhibition ([8]; at 17.2 µM (top of the series)) -3.7% | activity change, negative = inhibition ([8]; at 38 µM (top of the series)) 0.129% | outcome [9]

Cc1ccc(N(CC2=NCCN2)c2cccc(O)c2)cc1
inactive: activity change, negative = inhibition ([1]; at 17.2 µM (top of the series)) 6.96% and 4.13% and 12.9% | activity change, negative = inhibition ([1]; at 38 µM (top of the series)) 18% | activity change, negative = inhibition ([8]; at 17.2 µM (top of the series)) -19.1% and -11.9% and 3.66% | activity change, negative = inhibition ([8]; at 38 µM (top of the series)) -12.9% | outcome [9]
